Assay results published in PubChem BioAssay (NCI).
Where “and” joins values, the source holds several entries; their conditions need not be identical. Equal values may be shown once. The panel holds about 79,000 compounds, 15% with a hit somewhere; the sample as a whole holds those more often. Calls of active or inactive are those of the source. Cut-off read from the data, not from the text of the source: active = growth inhibition above about 70%; inactive = the rest.

Experiments:
[1] = NCI Yeast Anticancer Drug Screen. Data for the rad52 strain (AID 147);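 note: 0% = growth of vehicle-treated control cultures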; conditions: S. cerevisiae rad52 mutant growth inhibition, active compounds read high
Method in brief: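 The repair-mutant yeast strain was incubated with compounds, then growth was read and inhibition derived relative to vehicle.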

[2] = NCI Yeast Anticancer Drug Screen. Data for the wt1 strain (AID 149);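 note: 0% = growth of vehicle-treated wt1 cultures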; conditions: S. cerevisiae wt1 strain (SPY 50644) growth inhibition, active compounds read high
Method in brief: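 Measured: growth of wt1 yeast under compound versus vehicle treatment, reported as inhibition.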

[3] = NCI Yeast Anticancer Drug Screen. Data for the rad50EPP+ strain (AID 151);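 note: 0% = growth of vehicle-treated control cultures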; conditions: S. cerevisiae rad50 mutant strain, active compounds read high
Method in brief: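 Vehicle-normalised growth inhibition; rad50EPP+ yeast strain, altered in DNA damage repair, compound-treated.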

[4] = NCI Yeast Anticancer Drug Screen. Data for the mgt1 strain (AID 153); conditions: S. cerevisiae mgt1 mutant growth inhibition, active compounds read high
Method in brief: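 Vehicle-normalized growth inhibition is determined in mgt1 yeast, a strain selected for a defined alteration in DNA repair or cell cycle control.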

[5] = NCI Yeast Anticancer Drug Screen. Data for the rad50 strain (AID 155);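 note: 0% = growth of vehicle-only cultures of the same strain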; conditions: S. cerevisiae rad50 strain growth inhibition, active compounds read high
Method in brief: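 Growth of the mutant yeast was measured after compound exposure and referenced to vehicle-treated cultures.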

[6] = NCI Yeast Anticancer Drug Screen. Data for the mec2-1 strain (AID 157); conditions: S. cerevisiae mec2-1 strain, active compounds read high
Method in brief: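 Mutant yeast (mec2-1) grown with compound; growth inhibition relative to vehicle control reported.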

[7] = NCI Yeast Anticancer Drug Screen. Data for the rad14 strain (AID 159);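 note: 0% = growth of vehicle-treated control cultures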; conditions: S. cerevisiae rad14 strain growth inhibition, active compounds read high
Method in brief: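 Here, inhibition of yeast growth was measured after compound exposure, using a strain with a genetic defect in DNA damage repair and vehicle-treated cultures as the reference.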

[8] = NCI Yeast Anticancer Drug Screen. Data for the sgs1 mgt1 strain (AID 161);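 note: 0% = growth of cultures given vehicle only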; conditions: S. cerevisiae sgs1 mgt1 strain, active compounds read high
Method in brief: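 Growth of a repair-deficient yeast mutant was monitored after compound treatment and expressed as inhibition relative to vehicle-treated cultures.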

[9] = NCI Yeast Anticancer Drug Screen. Data for the CLN2oe strain (AID 163);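 note: 0% = growth of vehicle-only control cultures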; conditions: S. cerevisiae CLN2oe strain, active compounds read high
Method in brief: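 Compounds are applied to yeast harbouring a defined cell-cycle control change; reduced growth compared with vehicle-treated controls gives the value.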

[10] = NCI Yeast Anticancer Drug Screen. Data for the cln2 rad14 strain (AID 165);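 note: 0% = growth equal to vehicle treated cultures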; conditions: S. cerevisiae cln2 rad14 strain, active compounds read high
Method in brief: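 Readout is yeast growth inhibition versus vehicle-treated controls, using a strain with cln2 and rad14 alterations exposed to compound.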

[11] = NCI Yeast Anticancer Drug Screen. Data for the bub3 strain (AID 167); conditions: S. cerevisiae bub3 mutant strain, active compounds read high
Method in brief: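 Whole-cell yeast assay. The mutant strain was incubated with compounds, and growth inhibition was determined by comparison with vehicle-treated cells.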

[12] = NCI Yeast Anticancer Drug Screen. Data for the wt2 strain (AID 169);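 note: 0% = growth of vehicle-treated yeast cultures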; conditions: S. cerevisiae wt2 strain growth inhibition, active compounds read high
Method in brief: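 Against vehicle-treated controls, the growth of yeast exposed to each compound was compared, and the inhibition was recorded.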

[13] = NCI Yeast Anticancer Drug Screen. Data for the mlh1 strain (AID 171);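 note: 0% = growth of vehicle-treated control cultures of the same strain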; conditions: S. cerevisiae mlh1 strain growth inhibition, active compounds read high
Method in brief: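 Measured: yeast growth. Reference: vehicle-treated controls. Organism: strain with a defined alteration affecting DNA damage repair or cell cycle control, treated with compound.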

[14] = NCI Yeast Anticancer Drug Screen. Data for the sgs1 strain (AID 173);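 note: 0% = growth of vehicle-only control cultures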; conditions: S. cerevisiae sgs1 mutant, active compounds read high
Method in brief: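 Each compound was added to cultures of the altered yeast strain. Growth was recorded, and inhibition was derived by comparison with vehicle controls.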

[15] = NCI Yeast Anticancer Drug Screen. Data for the mlh1 rad18 strain (AID 175); conditions: S. cerevisiae mlh1 rad18 strain growth inhibition, active compounds read high
Method in brief: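 Genetically defined yeast (DNA repair-deficient) exposed to compounds; growth inhibition determined relative to vehicle.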

[16] = NCI Yeast Anticancer Drug Screen. Data for the rad18 strain (AID 177); conditions: S. cerevisiae rad18 mutant growth inhibition, active compounds read high
Method in brief: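 Vehicle-treated cultures served as the baseline for scoring compound-induced growth inhibition in DNA-repair-mutant yeast.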

[17] = at 5.0 µM (retest, dose inferred, filed as 0.5)
[18] = at 50.0 µM (retest, dose inferred, filed as 5.0)

Measured: growth inhibition

N#CC(C#N)=Cc1ccc(C#N)cc1
active: [5]; [18] 90% | [15]; [18] 76%
inactive: [1]; at 1.2 µM 0% | [1]; at 3.7 µM -4% | [1]; at 11.0 µM -1% | [1]; at 33.0 µM 0% | [1]; at 100.0 µM 11% | [2]; at 1.2 µM -2% | [2]; at 3.7 µM -2% | [2]; at 11.0 µM -3% | [2]; at 33.0 µM -2% | [2]; at 100.0 µM 3% | [3]; at 1.2 µM -2% | [3]; at 3.7 µM -2% | [3]; at 11.0 µM 0% | [3]; at 33.0 µM 0% | [3]; at 100.0 µM 0% | [4]; at 1.2 µM -2% | [4]; at 3.7 µM -2% | [4]; at 11.0 µM 0% | [4]; at 33.0 µM -3% | [4]; at 100.0 µM 1% | [5]; at 1.2 µM 1% | [5]; at 3.7 µM -4% | [5]; [17] -109% | [5]; at 11.0 µM 2% | [5]; at 33.0 µM 10% | [5]; at 50.0 µM -6.65% and 24.1% | [5]; at 100.0 µM 9% | [6]; at 1.2 µM 3% | [6]; at 3.7 µM 0% | [6]; [17] -47% | [6]; at 11.0 µM 6% | [6]; at 33.0 µM 3% | [6]; [18] 15% | [6]; at 50.0 µM -8.25% and 5.55% | [6]; at 100.0 µM 7% | [7]; at 1.2 µM 1% | [7]; at 3.7 µM 1% | [7]; at 11.0 µM 2% | [7]; at 33.0 µM 6% | [7]; at 100.0 µM 16% | [8]; [17] -56% | [8]; [18] 62% | [8]; at 50.0 µM -16.8% and -0.4% | [9]; at 1.2 µM -4% | [9]; at 3.7 µM -2% | [9]; at 11.0 µM 1% | [9]; at 33.0 µM 0% | [9]; at 100.0 µM 11% | [10]; [17] -60% | [10]; [18] -7% | [10]; at 50.0 µM 50.4% and 4.05% | [11]; at 1.2 µM -4% | [11]; at 3.7 µM -8% | [11]; [17] -65% | [11]; at 11.0 µM -7% | [11]; at 33.0 µM -7% | [11]; [18] 51% | [11]; at 50.0 µM -0.75% and 31.1% | [11]; at 100.0 µM 7% | [12]; at 1.2 µM -1% | [12]; at 3.7 µM -1% | [12]; at 11.0 µM -1% | [12]; at 33.0 µM 1% | [12]; at 100.0 µM 5% | [13]; at 1.2 µM 8% | [13]; at 3.7 µM -4% | [13]; at 11.0 µM -1% | [13]; at 33.0 µM 1% | [13]; at 100.0 µM 2% | [14]; at 1.2 µM -1% | [14]; at 3.7 µM -2% | [14]; at 11.0 µM -2% | [14]; at 33.0 µM -2% | [14]; at 100.0 µM 14% | [15]; [17] -109% | [15]; at 50.0 µM -24.6% and 16.7% | [16]; at 1.2 µM -1% | [16]; at 3.7 µM -1% | [16]; at 11.0 µM -1% | [16]; at 33.0 µM 0% | [16]; at 100.0 µM 9%

COc1cc([C@@H]2c3cc4c(cc3C[C@@H]3COC(=O)C32)OCO4)cc(OC)c1O (stereo partly specified)
active: [1]; at 11.0 µM 93% | [1]; at 33.0 µM 95% | [1]; at 100.0 µM 96% | [2]; at 33.0 µM 86% | [2]; at 100.0 µM 93% | [4]; at 100.0 µM 93% | [5]; at 3.7 µM 76% | [5]; at 11.0 µM 94% | [5]; at 33.0 µM 96% | [5]; [18] 96% | [5]; at 50.0 µM 97.1% | [5]; at 100.0 µM 97% | [6]; at 33.0 µM 92% | [6]; at 50.0 µM 98.8% | [6]; at 100.0 µM 96% | [7]; at 33.0 µM 75% | [7]; at 100.0 µM 93% | [8]; at 50.0 µM 78.3% | [10]; [18] 93% | [10]; at 50.0 µM 86.2% | [11]; at 50.0 µM 89.5% | [12]; at 33.0 µM 77% | [12]; at 100.0 µM 88% | [13]; at 33.0 µM 86% | [13]; at 100.0 µM 93% | [14]; at 11.0 µM 72% | [14]; at 33.0 µM 90% | [14]; at 100.0 µM 96% | [15]; at 50.0 µM 96.9% | [16]; at 33.0 µM 86% | [16]; at 100.0 µM 93%
inactive: [1]; at 1.2 µM 42% | [1]; at 3.7 µM 62% | [2]; at 1.2 µM 32% | [2]; at 3.7 µM 34% | [2]; at 11.0 µM 65% | [3]; at 1.2 µM -5% | [3]; at 3.7 µM -6% | [3]; at 11.0 µM -4% | [3]; at 33.0 µM -4% | [3]; at 100.0 µM -6% | [4]; at 1.2 µM 29% | [4]; at 3.7 µM 22% | [4]; at 11.0 µM 53% | [4]; at 33.0 µM 59% | [5]; at 1.2 µM 53% | [5]; [17] 64% | [6]; at 1.2 µM 1% | [6]; at 3.7 µM 17% | [6]; [17] 3% | [6]; at 11.0 µM 49% | [6]; [18] 46% | [7]; at 1.2 µM 9% | [7]; at 3.7 µM 8% | [7]; at 11.0 µM 65% | [8]; [17] 5% | [8]; [18] 45% | [9]; at 1.2 µM -3% | [9]; at 3.7 µM 0% | [9]; at 11.0 µM 24% | [9]; at 33.0 µM 58% | [9]; at 100.0 µM 51% | [10]; [17] 9% | [11]; at 1.2 µM 3% | [11]; at 3.7 µM 5% | [11]; [17] -36% | [11]; at 11.0 µM 31% | [11]; at 33.0 µM 50% | [11]; [18] 69% | [11]; at 100.0 µM 36% | [12]; at 1.2 µM 2% | [12]; at 3.7 µM 10% | [12]; at 11.0 µM 33% | [13]; at 1.2 µM 9% | [13]; at 3.7 µM 14% | [13]; at 11.0 µM 66% | [14]; at 1.2 µM 20% | [14]; at 3.7 µM 16% | [15]; [17] 2% | [15]; [18] 68% | [16]; at 1.2 µM 2% | [16]; at 3.7 µM 10% | [16]; at 11.0 µM 65%
